Results published in the supplement of paper PMC6555819.

Assays:
Assay in all cases: PBM binding z-score (relative to random genomic background probes); higher = stronger binding; sequences stand for … in GC…GCGATTGACAGCGTAGAATGAAGG
[1] = tested on: RARb homodimer (NR concentration 270 nM)
Outline: (§1)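 Probes were double-stranded and carried 34-nt variable regions with direct-repeat seeds, single-nucleotide variants, half-site ablations and random human genomic background sequences, printed on custom Agilent 4×180K protein-binding microarrays. Arrays were incubated 1 h with ligand-free nuclear receptor dimers in PBS pH 7.4, 2% milk, 0.02% Triton X-100, 1 mM DTT, 0.2 mg/mL BSA and 0.4 mg/ml salmon testes DNA. Antibodies against each partner (one per run) detected binding, and scanned fluorescence was regression-normalized. Binding z-scores use the random background probes as reference.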

[2] = tested on: RARg:RXRa (NR concentration 270 nM, RXRa partner concentration 90 nM)
Outline: as §1

[3] = tested on: RARg homodimer (NR concentration 270 nM)
Outline: as §1

[4] = tested on: RXRa DBDmut IVT, anti-RXR (DBD mutation: RXRa K156A/R161A, NR concentration 90 nM)
Outline: as §1

[5] = tested on: RXRa homodimer (NR concentration 180 nM)
Outline: as §1

[6] = tested on: THRa:RXRa (NR concentration 90 nM, RXRa partner concentration 90 nM)
Outline: as §1

[7] = tested on: THRa homodimer (NR concentration 90 nM)
Outline: as §1

[8] = tested on: VDR:RXRa (NR concentration 270 nM, RXRa partner concentration 90 nM)
Outline: as §1

[9] = tested on: VDR homodimer (NR concentration 270 nM)
Outline: as §1

Q: Which PBM binding z-score [1] does the source give for TTTGCTAGGTCAACGATGGTCAGCTAATCTGCTA here?
A: 3.69

Q: And the PBM binding z-score [2]?
A: 4.05

Q: And the PBM binding z-score [3]?
A: 5.28

Q: And the PBM binding z-score [4]?
A: 1.02

Q: What about the PBM binding z-score [5] of the same sequence?
A: 2.67

Q: And the PBM binding z-score [6]?
A: 3.33

Q: And the PBM binding z-score [7]?
A: 1.02

Q: And the PBM binding z-score [8]?
A: 1.9

Q: What about the PBM binding z-score [9] of the same sequence?
A: 0.00226

Q: With CCTTACGGGTCACTCCAGGTTTTAGCATCGGAGT as the sequence, how does the PBM binding z-score [1] read?
A: 2.77

Q: And the PBM binding z-score [2]?
A: 4.49

Q: And the PBM binding z-score [3]?
A: 4.02

Q: And the PBM binding z-score [4]?
A: 1.79

Q: And the PBM binding z-score [5]?
A: 4.23

Q: What about the PBM binding z-score [6] of the same sequence?
A: 4.31

Q: What about the PBM binding z-score [7] of the same sequence?
A: 0.0902

Q: And the PBM binding z-score [8]?
A: 3.47

Q: What about the PBM binding z-score [9] of the same sequence?
A: 1.74

Q: What does the source list for TCTTGTAGATCAACAGGAGGTTAAGCAAGATCGA?
A: PBM binding z-score [1]: 0.427; PBM binding z-score [2]: 0.916; PBM binding z-score [3]: 0.301; PBM binding z-score [4]: 0.224; PBM binding z-score [5]: 1.01; PBM binding z-score [6]: 1.24; PBM binding z-score [7]: -0.612; PBM binding z-score [8]: 0.529; PBM binding z-score [9]: -0.456

Q: Which results are given for TTACCAAGGTGAAAGGTCGTTGTTGCACGCCTTG?
A: PBM binding z-score [1]: 2.51; PBM binding z-score [2]: 3.79; PBM binding z-score [3]: 1.79; PBM binding z-score [4]: 0.868; PBM binding z-score [5]: 5.4; PBM binding z-score [6]: 3.45; PBM binding z-score [7]: 1.38; PBM binding z-score [8]: 3.24; PBM binding z-score [9]: 1.08

Q: AGAATGAGGTTAAGATCAGGGTAACAGAATACAT was tested. Which PBM binding z-score [1] did it give?
A: 1.41

Q: And the PBM binding z-score [2]?
A: 2.69

Q: What about the PBM binding z-score [3] of the same sequence?
A: 1.65

Q: What about the PBM binding z-score [4] of the same sequence?
A: 1.08

Q: What about the PBM binding z-score [5] of the same sequence?
A: 2.85

Q: And the PBM binding z-score [6]?
A: 3.16

Q: What about the PBM binding z-score [7] of the same sequence?
A: 1.45

Q: What about the PBM binding z-score [8] of the same sequence?
A: 2

Q: And the PBM binding z-score [9]?
A: 0.804

Q: With CAGCCTGGGTCAGGGCCAGTATAGGAGGAACGTT as the sequence, how does the PBM binding z-score [1] read?
A: 2.07

Q: What about the PBM binding z-score [2] of the same sequence?
A: 2.63

Q: What about the PBM binding z-score [3] of the same sequence?
A: 2.76

Q: What about the PBM binding z-score [4] of the same sequence?
A: -1.29

Q: And the PBM binding z-score [5]?
A: 1.51

Q: And the PBM binding z-score [6]?
A: 1.09

Q: And the PBM binding z-score [7]?
A: -0.124

Q: What about the PBM binding z-score [8] of the same sequence?
A: 0.152

Q: And the PBM binding z-score [9]?
A: -0.545

Q: With GGAAAGAGGGCAAAGTTGATAGCATCTGTCGACG as the sequence, how does the PBM binding z-score [1] read?
A: 1.93

Q: And the PBM binding z-score [2]?
A: 2.84

Q: What about the PBM binding z-score [3] of the same sequence?
A: 2.38

Q: And the PBM binding z-score [4]?
A: 1.85

Q: What about the PBM binding z-score [5] of the same sequence?
A: 2.81

Q: What about the PBM binding z-score [6] of the same sequence?
A: 1.08

Q: What about the PBM binding z-score [7] of the same sequence?
A: 0.0442

Q: And the PBM binding z-score [8]?
A: 1.53

Q: What about the PBM binding z-score [9] of the same sequence?
A: 1.18

Q: Which PBM binding z-score [1] does the source give for CCTCGAAGGACAGAAGGTCAGAGCTGTCCGCTTT here?
A: 3.54

Q: And the PBM binding z-score [2]?
A: 3.21

Q: What about the PBM binding z-score [3] of the same sequence?
A: 2.98

Q: What about the PBM binding z-score [4] of the same sequence?
A: 0.128

Q: What about the PBM binding z-score [5] of the same sequence?
A: 1.76

Q: And the PBM binding z-score [6]?
A: 1.62

Q: And the PBM binding z-score [7]?
A: 0.0154

Q: And the PBM binding z-score [8]?
A: 0.957

Q: And the PBM binding z-score [9]?
A: 0.121

Q: How did the PBM binding z-score [1] turn out when ACTAGCAGGCCAAGTATGGGTCACTCAAACAAAG was run?
A: 2.24

Q: And the PBM binding z-score [2]?
A: 2.53

Q: What about the PBM binding z-score [3] of the same sequence?
A: 1.63

Q: And the PBM binding z-score [4]?
A: -0.279

Q: And the PBM binding z-score [5]?
A: 1.11

Q: And the PBM binding z-score [6]?
A: 0.976

Q: What about the PBM binding z-score [7] of the same sequence?
A: -0.26

Q: And the PBM binding z-score [8]?
A: 0.573

Q: What about the PBM binding z-score [9] of the same sequence?
A: 0.0355

Q: TAGCCTAGGACAGATCGGGCCAGTATACGCTATA was tested. Which PBM binding z-score [1] did it give?
A: -0.402

Q: And the PBM binding z-score [2]?
A: -0.336

Q: And the PBM binding z-score [3]?
A: 0.0371

Q: What about the PBM binding z-score [4] of the same sequence?
A: -1.01

Q: And the PBM binding z-score [5]?
A: -0.257

Q: What about the PBM binding z-score [6] of the same sequence?
A: 0.511

Q: What about the PBM binding z-score [7] of the same sequence?
A: -0.623

Q: What about the PBM binding z-score [8] of the same sequence?
A: -0.85

Q: And the PBM binding z-score [9]?
A: -0.922

Q: Which PBM binding z-score [1] does the source give for ATACTAAGGTGATCGTGAGGTCGTTGATACTAAC here?
A: 1.76

Q: What about the PBM binding z-score [2] of the same sequence?
A: 2.89

Q: And the PBM binding z-score [3]?
A: 1.27

Q: And the PBM binding z-score [4]?
A: 1.35

Q: And the PBM binding z-score [5]?
A: 2.06

Q: What about the PBM binding z-score [6] of the same sequence?
A: 3.7

Q: And the PBM binding z-score [7]?
A: 3.46

Q: And the PBM binding z-score [8]?
A: 3.72

Q: What about the PBM binding z-score [9] of the same sequence?
A: 3.43

Q: ATATGTAGGTTAGGTGGGGTCATTCAGACTAGGC was tested. Which PBM binding z-score [1] did it give?
A: 3.74

Q: What about the PBM binding z-score [2] of the same sequence?
A: 4.1

Q: What about the PBM binding z-score [3] of the same sequence?
A: 3.02

Q: And the PBM binding z-score [4]?
A: 2.19

Q: What about the PBM binding z-score [5] of the same sequence?
A: 5.54

Q: And the PBM binding z-score [6]?
A: 5.05

Q: What about the PBM binding z-score [7] of the same sequence?
A: 3.72

Q: And the PBM binding z-score [8]?
A: 6.5

Q: And the PBM binding z-score [9]?
A: 6.4

Q: CCTACTGGGCCATTCAGAGATCATTGATCATATG was tested. Which PBM binding z-score [1] did it give?
A: -0.395

Q: And the PBM binding z-score [2]?
A: -0.116

Q: And the PBM binding z-score [3]?
A: 0.345

Q: What about the PBM binding z-score [4] of the same sequence?
A: -0.0997

Q: And the PBM binding z-score [5]?
A: -0.144

Q: And the PBM binding z-score [6]?
A: -0.209

Q: What about the PBM binding z-score [7] of the same sequence?
A: -0.607

Q: And the PBM binding z-score [8]?
A: -0.415

Q: And the PBM binding z-score [9]?
A: -0.171

Q: For GCAGACAGGTGACACGCAGGTAACTCAGGGTGGC, which PBM binding z-score [1] is on record?
A: 0.28

Q: What about the PBM binding z-score [2] of the same sequence?
A: 0.798

Q: And the PBM binding z-score [3]?
A: 0.52

Q: What about the PBM binding z-score [4] of the same sequence?
A: -0.855

Q: What about the PBM binding z-score [5] of the same sequence?
A: 0.715

Q: And the PBM binding z-score [6]?
A: 0.997

Q: What about the PBM binding z-score [7] of the same sequence?
A: -0.377

Q: What about the PBM binding z-score [8] of the same sequence?
A: -0.517

Q: What about the PBM binding z-score [9] of the same sequence?
A: -0.397

Q: TCTGCTAGGTCACTTGGTCAGCTAACGAGCTGCC was tested. Which PBM binding z-score [1] did it give?
A: 3.07

Q: What about the PBM binding z-score [2] of the same sequence?
A: 4.03

Q: What about the PBM binding z-score [3] of the same sequence?
A: 4.52

Q: And the PBM binding z-score [4]?
A: 1.54

Q: And the PBM binding z-score [5]?
A: 2.41

Q: What about the PBM binding z-score [6] of the same sequence?
A: 2.58

Q: What about the PBM binding z-score [7] of the same sequence?
A: 0.574

Q: What about the PBM binding z-score [9] of the same sequence?
A: 0.129

Q: TATACAGGGTCAAAGGCCAGAGTTCGAATGTCGA was tested. Which PBM binding z-score [1] did it give?
A: 3.91

Q: What about the PBM binding z-score [2] of the same sequence?
A: 5.81

Q: What about the PBM binding z-score [3] of the same sequence?
A: 5.41

Q: And the PBM binding z-score [4]?
A: 3.27

Q: What about the PBM binding z-score [5] of the same sequence?
A: 7.53

Q: What about the PBM binding z-score [6] of the same sequence?
A: 3.61

Q: And the PBM binding z-score [7]?
A: 1.03

Q: What about the PBM binding z-score [9] of the same sequence?
A: 4.77
